Data as given in the supplement of paper PMC9694430.
Counter-ions that a name gives are not always drawn.

tested on: LOC_OS06G16330-cb003; experiment: thermal shift delta Tm vs DMSO control; higher = stronger stabilization (binding); conditions: 12.5 µM; protein concentration 2 µM
Method in brief: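 Rice kinase domain constructs, made in E. coli and purified, were placed in 96-well plates at 2 μM in 19.5 μl of 100 mM potassium phosphate pH 7.5, 150 mM NaCl, 10% glycerol and 5 × SYPRO Orange, with compound in DMSO. A temperature ramp from 25°C to 95°C at 0.05°C/s was used for differential scanning fluorimetry. The melting temperature shift is a triplicate mean compared with DMSO-only protein, derived from Boltzmann fits.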
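Also: purified Escherichia coli-expressed rice kinase domain construct.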

Chain of LOC_OS06G16330-cb003 (as listed by the source): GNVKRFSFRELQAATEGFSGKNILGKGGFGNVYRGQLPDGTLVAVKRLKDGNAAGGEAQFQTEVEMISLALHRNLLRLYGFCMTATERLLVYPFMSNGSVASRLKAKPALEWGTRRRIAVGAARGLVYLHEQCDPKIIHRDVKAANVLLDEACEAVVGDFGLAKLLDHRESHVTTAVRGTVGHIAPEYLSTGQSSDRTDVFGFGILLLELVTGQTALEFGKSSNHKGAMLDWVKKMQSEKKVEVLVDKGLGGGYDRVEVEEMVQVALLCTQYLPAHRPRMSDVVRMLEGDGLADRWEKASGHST

Structure (SMILES) | thermal shift delta Tm [°C]
C[C@H]1CNC(=O)c2cnn3ccc(nc23)N[C@H](C)c2cc(F)ccc2O1 | 9.31
Cn1cc(-c2ccc3c(c2)CCN3C(=O)Cc2cccc(C(F)(F)F)c2)c2c(N)ncnc21 | 2.76
Cn1c(=O)c(F)c(Nc2ccc(I)cc2F)c2c(=O)n(C[C@@H](O)CO)cnc21 | 0.18
CNC(=O)c1cccc(-c2ccc3c(N4CCOC[C@@H]4C)nc(N4CCOC[C@@H]4C)nc3n2)c1 [Vistusertib (AZD2014)] | 0.19
Cc1nc(Nc2cnn(C3CCNCC3)c2)nc2c1N(C)C(=O)c1cc3ccccc3cc1N2C | 1.66
COc1cc2/c(=N/c3ccc(Br)cc3F)nc[nH]c2cc1OCC1CCN(C)CC1 [Vandetanib (ZD6474)] | 9.59
CCn1c(C(=O)N(C2CC2)C2CC2)cc2c3c(ncn3C)c(Nc3cc(C)n(C)n3)nc21 | 2.11
OCCn1cc(-c2cnc3nnn(Cc4ccc5ncccc5c4)c3n2)cn1 | -0.29
N#CC[C@H](C1CCCC1)n1cc(-c2ncnc3[nH]ccc23)cn1 | 3.75
CCn1nc(C2CCN(C(=O)CCO)CC2)nc1-c1cnc(N)c(-c2nnc(C(C)(C)C)o2)n1 | 5.59
CC(C)(C)c1cc(NC(=O)Nc2ccc(Oc3ccnc4[nH]c(=O)cnc34)cc2F)n(-c2ccccc2)n1 | 5.36
CO[C@H]1CC[C@H](N2C(=O)CNc3ncc(-c4ccc(C(C)(C)O)nc4)nc32)CC1 | -0.57
CC[C@@H]1C(=O)N(C)c2cnc(Nc3ccc(C(=O)N[C@H]4CC[C@H](N5CCN(CC6CC6)CC5)CC4)cc3OC)nc2N1C(C)C [Volasertib (BI 6727)] | 0.46
COc1ccc2c(c1)[C@]1(C[C@H]1c1ccc3c(/C=C/c4ccc(CN5C[C@@H](C)O[C@@H](C)C5)cc4)n[nH]c3c1)C(=O)N2 | 11.6
O=C(Nc1nc2cccc(-c3ccc(CN4CCS(=O)(=O)CC4)cc3)n2n1)C1CC1 [Filgotinib (GLPG0634)] | 5.12
CCn1c(-c2nonc2N)nc2c(C#CC(C)(C)O)ncc(OC[C@H]3CCCNC3)c21 | -0.37
Cc1cnc(Nc2ccc(OCCN3CCCC3)cc2)nc1Nc1cccc(S(=O)(=O)NC(C)(C)C)c1 | 4.38
Cc1cc(Nc2cc(N3CCN(C)CC3)nc(/C=C/c3ccccc3)n2)n[nH]1 [ENMD-2076 L-(+)-Tartaric acid] | 5.83
CC#CC(=O)N1CC[C@@H](n2c(=O)n(-c3ccc(Oc4ccccc4)cc3)c3c(N)ncnc32)C1 [ONO-4059 (GS-4059) hydrochloride] | -0.41
CCN1CCN(Cc2ccc(Nc3ncc(F)c(-c4cc(F)c5nc(C)n(C(C)C)c5c4)n3)nc2)CC1 | 6.17
CN(C)C[C@@H]1CCn2cc(c3ccccc32)C2=C(C(=O)NC2=O)c2cn(c3ccccc23)CCO1 | 0.27
CN1CCN(Cc2ccc(NC(=O)Nc3ccc(Oc4ccnc(N)n4)cc3)cc2C(F)(F)F)CC1 | 5.38
O=C(NOCCO)c1ccc2cncn2c1Nc1ccc(I)cc1F | -0.27
CCCCCCCCCCCCc1ccc(S(=O)(=O)Nc2nncs2)cc1 | 0.11
